Test results as given in ChEMBL document CHEMBL3988442, “University of Dundee, Small-Polar-MMV Screening Library” (2021).
For part of these data: Results with a measured potency or affinity are listed apart.

How the values were obtained:
Set-up in all cases: scale not given: direction of the effect not stated beside the values
[1] = biological target: Protein translocase subunit SecA (Escherichia coli (strain K12)) (UniProt P10408); test: Assay to Identify E. coli SecA ATPase Inhibitors; type: functional; conditions: 30 µM
Protein translocase subunit SecA (Escherichia coli (strain K12)), sequence (P10408 whole entry): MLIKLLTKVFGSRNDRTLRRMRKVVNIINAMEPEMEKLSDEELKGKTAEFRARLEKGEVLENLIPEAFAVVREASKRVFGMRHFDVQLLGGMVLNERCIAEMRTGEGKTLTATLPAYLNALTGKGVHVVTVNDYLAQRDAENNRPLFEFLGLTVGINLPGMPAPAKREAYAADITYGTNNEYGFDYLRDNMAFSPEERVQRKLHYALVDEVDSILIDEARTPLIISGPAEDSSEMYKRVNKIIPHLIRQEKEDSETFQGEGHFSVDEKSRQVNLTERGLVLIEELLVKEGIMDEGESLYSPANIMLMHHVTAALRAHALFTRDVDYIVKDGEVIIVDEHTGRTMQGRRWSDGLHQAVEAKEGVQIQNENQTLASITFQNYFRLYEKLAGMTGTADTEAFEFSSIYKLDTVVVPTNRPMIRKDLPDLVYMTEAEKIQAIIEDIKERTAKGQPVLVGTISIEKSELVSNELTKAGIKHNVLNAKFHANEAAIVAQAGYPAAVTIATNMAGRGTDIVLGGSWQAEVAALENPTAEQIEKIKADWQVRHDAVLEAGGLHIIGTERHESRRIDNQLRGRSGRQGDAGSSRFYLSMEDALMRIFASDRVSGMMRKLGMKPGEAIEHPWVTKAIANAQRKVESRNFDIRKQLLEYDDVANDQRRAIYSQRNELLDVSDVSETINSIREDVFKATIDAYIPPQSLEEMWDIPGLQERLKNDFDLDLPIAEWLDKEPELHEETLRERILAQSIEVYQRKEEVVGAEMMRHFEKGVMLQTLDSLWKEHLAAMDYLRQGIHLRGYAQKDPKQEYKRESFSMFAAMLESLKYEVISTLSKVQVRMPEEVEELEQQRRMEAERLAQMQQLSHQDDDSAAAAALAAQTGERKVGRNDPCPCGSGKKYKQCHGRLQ

[2] = biological target: T1, Ubiquitin-activating enzyme e1, putative (Leishmania donovani (strain BPK282A1)) (UniProt E9BSI1); test: Leishmania donovani Ubiquitin Activating Enzyme (LdE1); type: functional; conditions: 30 µM
T1 sequence (whole entry): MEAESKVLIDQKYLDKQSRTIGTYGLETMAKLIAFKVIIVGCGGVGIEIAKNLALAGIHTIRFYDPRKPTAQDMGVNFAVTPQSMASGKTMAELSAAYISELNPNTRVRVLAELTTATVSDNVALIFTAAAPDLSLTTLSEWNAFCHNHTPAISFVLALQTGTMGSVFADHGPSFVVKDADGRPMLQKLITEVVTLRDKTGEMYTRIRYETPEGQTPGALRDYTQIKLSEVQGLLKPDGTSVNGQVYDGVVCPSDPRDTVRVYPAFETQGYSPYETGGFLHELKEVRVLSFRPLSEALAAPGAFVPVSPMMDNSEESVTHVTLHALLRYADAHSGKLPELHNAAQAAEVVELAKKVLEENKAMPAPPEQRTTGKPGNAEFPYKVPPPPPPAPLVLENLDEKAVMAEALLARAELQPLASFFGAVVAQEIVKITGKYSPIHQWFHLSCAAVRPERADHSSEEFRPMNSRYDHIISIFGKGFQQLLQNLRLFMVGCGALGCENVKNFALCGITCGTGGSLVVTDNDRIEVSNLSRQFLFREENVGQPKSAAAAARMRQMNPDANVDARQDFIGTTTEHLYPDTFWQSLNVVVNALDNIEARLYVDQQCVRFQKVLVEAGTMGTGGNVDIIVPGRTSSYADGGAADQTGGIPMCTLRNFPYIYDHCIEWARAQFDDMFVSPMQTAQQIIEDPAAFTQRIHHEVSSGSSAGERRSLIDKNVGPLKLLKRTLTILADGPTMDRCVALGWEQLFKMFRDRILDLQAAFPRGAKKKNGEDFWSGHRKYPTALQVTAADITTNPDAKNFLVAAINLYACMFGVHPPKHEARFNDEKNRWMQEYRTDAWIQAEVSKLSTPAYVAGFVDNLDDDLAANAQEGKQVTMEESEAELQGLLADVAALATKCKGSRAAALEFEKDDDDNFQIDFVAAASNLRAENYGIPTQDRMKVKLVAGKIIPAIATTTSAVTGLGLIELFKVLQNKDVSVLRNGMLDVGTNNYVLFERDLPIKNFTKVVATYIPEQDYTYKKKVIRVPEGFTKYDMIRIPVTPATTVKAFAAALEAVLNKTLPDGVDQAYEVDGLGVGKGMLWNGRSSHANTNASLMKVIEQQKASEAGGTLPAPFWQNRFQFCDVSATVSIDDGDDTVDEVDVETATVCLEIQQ

[3] = biological target: Sialic acid-binding Ig-like lectin 9 (Homo sapiens) (UniProt Q9Y336); test: Hs-Siglec9 ALPHAscreen SOP 20170721; conditions: 10 µM
Sialic acid-binding Ig-like lectin 9 (Homo sapiens), sequence (Q9Y336 whole entry): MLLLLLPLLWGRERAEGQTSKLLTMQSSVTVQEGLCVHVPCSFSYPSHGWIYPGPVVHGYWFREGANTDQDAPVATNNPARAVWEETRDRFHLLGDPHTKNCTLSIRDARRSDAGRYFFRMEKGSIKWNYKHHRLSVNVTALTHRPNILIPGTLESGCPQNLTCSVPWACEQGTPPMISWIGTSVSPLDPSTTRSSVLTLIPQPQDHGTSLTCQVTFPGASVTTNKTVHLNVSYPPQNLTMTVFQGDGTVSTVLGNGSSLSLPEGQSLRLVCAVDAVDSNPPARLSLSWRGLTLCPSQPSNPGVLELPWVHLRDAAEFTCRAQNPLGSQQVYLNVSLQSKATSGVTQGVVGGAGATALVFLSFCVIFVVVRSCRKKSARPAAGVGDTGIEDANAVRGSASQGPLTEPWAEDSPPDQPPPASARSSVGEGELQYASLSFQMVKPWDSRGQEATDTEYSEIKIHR

Trypanosoma cruzi = test: Trypanosoma cruzi phosphomannomutase and mannose-1-phosphate guanylyltransferase assay; type: functional; conditions: 10 µM
[4] = biological target: T2, Arginase-2, mitochondrial (Homo sapiens) (UniProt P78540); test: in vitro enzyme assay to detect the production of urea directly proportional to the activity of Arginase II; type: functional; conditions: 33.3 µM; also: in the data most compounds retested in dose-response had high values
T2 sequence (whole entry): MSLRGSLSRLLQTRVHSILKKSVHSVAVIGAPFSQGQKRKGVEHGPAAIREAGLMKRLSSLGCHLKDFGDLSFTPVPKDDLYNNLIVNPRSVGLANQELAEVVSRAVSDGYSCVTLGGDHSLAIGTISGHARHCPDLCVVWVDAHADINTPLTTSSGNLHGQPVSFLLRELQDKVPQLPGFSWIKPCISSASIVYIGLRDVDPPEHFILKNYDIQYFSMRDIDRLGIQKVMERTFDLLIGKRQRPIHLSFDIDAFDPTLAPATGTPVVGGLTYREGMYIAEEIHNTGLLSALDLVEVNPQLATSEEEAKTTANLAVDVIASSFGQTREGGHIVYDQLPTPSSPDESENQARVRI

[5] = biological target: T3, Proteasome subunit beta (Trypanosoma cruzi) (UniProt O96673); test: Trypanosoma cruzi proteasome chymotrypsin-like activity (TcProtChymo) assay.; also: in the data most compounds retested in dose-response had high values; type: functional; conditions: 9.37 µM
T3 sequence (whole entry): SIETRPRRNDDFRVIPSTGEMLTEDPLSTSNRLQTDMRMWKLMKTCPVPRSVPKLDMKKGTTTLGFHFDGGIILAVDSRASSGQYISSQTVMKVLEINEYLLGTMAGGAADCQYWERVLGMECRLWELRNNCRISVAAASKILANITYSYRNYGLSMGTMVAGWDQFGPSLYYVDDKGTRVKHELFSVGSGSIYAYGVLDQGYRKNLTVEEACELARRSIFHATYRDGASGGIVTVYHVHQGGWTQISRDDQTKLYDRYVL

Homo sapiens = species on record: Homo sapiens; test: To identify inhibition of the IFN signalling (Jak-Stat) pathway via expression of an eGFP reporter gene under the control of an IFN-stimulated response element (ISRE) containing MxA promoter.; type: functional; conditions: 30 µM
[6] = biological target: T4, Tyrosyl-tRNA synthetase, putative (Trypanosoma cruzi (strain CL Brener)) (UniProt Q4DSP6); test: Trypanosoma cruzi tyrosyl tRNA synthetase (TcYRS) _High Tyrosine SOP; type: functional; conditions: 30 µM; also: in the data most compounds retested in dose-response had high values
T4 sequence (whole entry): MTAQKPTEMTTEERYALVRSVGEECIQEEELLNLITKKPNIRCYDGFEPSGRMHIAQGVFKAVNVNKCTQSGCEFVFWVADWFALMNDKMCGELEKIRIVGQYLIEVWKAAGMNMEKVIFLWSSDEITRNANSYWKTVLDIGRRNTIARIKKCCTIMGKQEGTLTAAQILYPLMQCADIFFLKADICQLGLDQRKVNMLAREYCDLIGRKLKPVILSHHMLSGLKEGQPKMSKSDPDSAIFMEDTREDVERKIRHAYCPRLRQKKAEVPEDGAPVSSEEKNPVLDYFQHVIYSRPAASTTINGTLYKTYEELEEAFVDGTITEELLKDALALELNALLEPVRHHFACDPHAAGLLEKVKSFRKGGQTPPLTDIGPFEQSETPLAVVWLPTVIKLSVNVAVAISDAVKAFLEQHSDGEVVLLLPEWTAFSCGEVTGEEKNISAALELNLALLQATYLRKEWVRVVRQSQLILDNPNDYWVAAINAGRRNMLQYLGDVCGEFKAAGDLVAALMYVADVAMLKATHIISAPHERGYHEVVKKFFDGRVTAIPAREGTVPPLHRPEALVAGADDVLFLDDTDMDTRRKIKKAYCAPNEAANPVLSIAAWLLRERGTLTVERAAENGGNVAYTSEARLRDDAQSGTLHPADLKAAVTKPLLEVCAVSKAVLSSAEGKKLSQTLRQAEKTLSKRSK

[7] = biological target: T4, Tyrosyl-tRNA synthetase, putative (Trypanosoma cruzi (strain CL Brener)); test: Trypanosoma cruzi tyrosyl tRNA synthetase (TcYRS) SOP; type: functional; conditions: 30 µM
[8] = biological target: Chromo domain-containing protein 1 (Saccharomyces cerevisiae (strain ATCC 204508 / S288c) (Baker's yeast)) (UniProt P32657); test: ScCHD-1 Enzyme Inhibition Assay; type: functional; conditions: 30 µM; also: in the data most compounds retested in dose-response had high values
Chromo domain-containing protein 1 (Saccharomyces cerevisiae (strain ATCC 204508 / S288c) (Baker's yeast)), sequence (P32657 whole entry, the tested form may be a part): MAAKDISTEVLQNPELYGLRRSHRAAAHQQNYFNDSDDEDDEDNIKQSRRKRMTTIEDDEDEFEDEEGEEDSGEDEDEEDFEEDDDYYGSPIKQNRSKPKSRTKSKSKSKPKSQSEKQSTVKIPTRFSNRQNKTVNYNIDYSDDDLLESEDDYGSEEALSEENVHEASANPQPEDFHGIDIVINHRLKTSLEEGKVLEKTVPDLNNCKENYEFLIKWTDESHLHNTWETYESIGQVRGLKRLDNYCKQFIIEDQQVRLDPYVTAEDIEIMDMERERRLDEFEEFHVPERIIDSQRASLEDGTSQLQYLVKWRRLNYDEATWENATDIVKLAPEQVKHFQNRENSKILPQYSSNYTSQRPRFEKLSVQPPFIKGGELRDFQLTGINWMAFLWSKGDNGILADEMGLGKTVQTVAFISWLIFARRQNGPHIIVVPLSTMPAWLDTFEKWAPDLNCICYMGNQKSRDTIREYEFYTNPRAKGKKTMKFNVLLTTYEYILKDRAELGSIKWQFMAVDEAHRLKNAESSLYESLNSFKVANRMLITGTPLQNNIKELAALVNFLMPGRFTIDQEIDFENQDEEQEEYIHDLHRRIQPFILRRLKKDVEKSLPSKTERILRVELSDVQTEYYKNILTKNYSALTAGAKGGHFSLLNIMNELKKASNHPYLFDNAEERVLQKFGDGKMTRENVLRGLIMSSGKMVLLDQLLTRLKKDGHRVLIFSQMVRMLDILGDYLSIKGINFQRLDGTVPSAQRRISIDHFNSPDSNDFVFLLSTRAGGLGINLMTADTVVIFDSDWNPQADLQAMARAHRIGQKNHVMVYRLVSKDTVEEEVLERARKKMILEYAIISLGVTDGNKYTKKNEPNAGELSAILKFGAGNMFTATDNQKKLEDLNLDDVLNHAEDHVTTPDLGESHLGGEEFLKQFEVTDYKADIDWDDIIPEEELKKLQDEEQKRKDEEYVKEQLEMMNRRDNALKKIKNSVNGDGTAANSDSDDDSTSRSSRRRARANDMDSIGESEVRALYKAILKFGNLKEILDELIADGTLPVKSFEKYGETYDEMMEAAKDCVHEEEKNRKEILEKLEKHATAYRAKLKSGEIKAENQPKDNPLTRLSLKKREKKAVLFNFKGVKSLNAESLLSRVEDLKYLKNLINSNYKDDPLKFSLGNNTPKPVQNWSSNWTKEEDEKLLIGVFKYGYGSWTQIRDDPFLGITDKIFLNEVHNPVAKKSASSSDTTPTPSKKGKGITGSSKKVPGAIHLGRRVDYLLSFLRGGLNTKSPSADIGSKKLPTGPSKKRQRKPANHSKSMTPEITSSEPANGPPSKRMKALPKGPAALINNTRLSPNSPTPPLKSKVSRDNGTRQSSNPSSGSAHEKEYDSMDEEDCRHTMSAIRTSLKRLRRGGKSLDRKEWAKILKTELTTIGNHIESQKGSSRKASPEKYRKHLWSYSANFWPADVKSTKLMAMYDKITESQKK

Structure (SMILES) | Percent Effect [1] [%] | Percent Effect [2] [%] | Percent Effect [3] [%] | Percent Effect (Trypanosoma cruzi) [%] | Percent Effect [4] [%] | Percent Effect [5] [%] | Percent Effect (Homo sapiens) [%] | Percent Effect [6] [%] | Percent Effect [7] [%] | Percent Effect [8] [%]
Cc1csc2ncc(-c3ccnc(N4CCCC[C@@H]4CO)n3)c(=O)n12 | -2.72 | -16 | -2.59 | -2.41 | 0 | 7.72 | 19.8 | -3.68 | -12.8 | -17.9
COc1ccc2c(c1)OCC(CNC(=O)c1ccncc1)C2 (stereo not given) | -6.47 | 13.5 | 11.5 | 7.66 | 43.7 | 20.4 | 32.2 | 7.98 | 19.5 | 71.9
Cc1ncc(-c2ccnc(N3CCN(C)CC3)n2)c(-c2cccnc2)n1 | -1.44 | 8 | -2.21 | -9.24 | -39.9 | 8.57 | 8.85 | 4.74 | -2.56 | -12.5
Cc1nc(CNCC2CN(C)CCO2)cs1 (stereo not given) | -4.87 | 18.2 | 4.98 | 3.73 | -3.89 | 1.05 | -7.33 | 1.96 | 21.2 | -11.4
CNC(=O)[C@@H]1C[C@H]2CN(Cc3ccco3)C[C@H]2N1C | -3.02 | -27.3 | -0.86 | -3.19 | 4.11 | 16.7 | -13.8 | 9.66 | 12.5 | -2.19
CCOC1CCCN(C(=O)c2sccc2-n2cnnn2)C1 (stereo not given) | -1.7 | 20.5 | -9.12 | 8.73 | -1.23 | 13.1 | 21.5 | 8.13 | 22.9 | -4.42
CC(=O)N1CCC(c2cc(C(F)(F)F)n3ccnc3n2)CC1 | -2.29 | 9.33 | -6.3 | 0.789 | 0.443 | 16.1 | 6.98 | 7.41 | -25 | -32.2
CCCc1n[nH]cc1C(=O)N1CCC(c2nccn2CCOC)CC1 | -7.31 | 16.2 | 21.9 | 8.44 | 20.6 | 7.19 | 11 | 5.85 | 12.2 | 20.9
Cc1cc(CN(C)C(=O)c2ccnc(N(C)C)c2)no1 | -2.33 | 8 | 1.08 | -5.82 | 2.22 | 4.67 | 9.46 | 3.68 | 10.3 | -13.6
COCc1nc(C(=O)NS(=O)(=O)c2ccc(C)s2)cs1 | -1.18 | -5.13 | -1.4 | -5.35 | 6.56 | -7.25 | 18.7 | 1.44 | 1.21 | -0.772
O=C(NCC1CCOC1)Nc1ccc(OCC(F)(F)F)nc1 (stereo not given) | 0.633 | 7.69 | 2.59 | -1.97 | 8.2 | 7.76 | 17.4 | 2.39 | 8.43 | -2.87
COCCc1noc(CN2CCOC(Cn3nc(C)cc3C)C2)n1 (stereo not given) | -2.32 | 10.4 | 14.5 | 6.72 | 8.4 | -7.89 | 7.1 | 4.9 | 18.8 | -6.59
Cn1ccnc1CN1CCOCC(Cc2ccccn2)C1 (stereo not given) | -3.37 | 6.67 | 0.649 | -4.14 | 5.75 | 11.3 | 8.81 | 1.06 | 10 | -19.9
O=C1CCC2(CCN(Cc3ccc(F)cc3)CC2)N1Cc1ccccc1 | -4.42 | 3.9 | -4.8 | -2.63 | -0.913 | 9.7 | 1.33 | 5.8 | 7.5 | -4.62
CN(C)c1ccccc1C(=O)N1C[C@@H](CN2CCCCC2)[C@@H](CO)C1 | -7.49 | 2.7 | 6.19 | 7.27 | -5.25 | 16.6 | -22.6 | 3.72 | 12.2 | -3.83
Cc1nc(CN(C)C2CCN(Cc3ccc4ccccc4n3)C2)no1 (stereo not given) | 0.184 | -5.2 | -6.12 | 7.28 | -9.22 | 20.4 | 10.1 | 21.6 | 30.6 | -10.1
Cc1cnn(C2CCCN(C(=O)c3sccc3-n3cnnn3)C2)c1 (stereo not given) | -2 | 7.69 | -3.12 | -5.54 | 2.46 | 7.93 | 33.8 | 5.26 | 10.8 | 3.04
c1ccc(Cn2ccnc2CN2CCCC2c2noc(C3CC3)n2)cc1 (stereo not given) | 2.82 | 5.33 | -7.23 | -5.22 | 1.77 | 19.1 | 15.7 | 7.89 | 10.3 | -12.1
Cn1cc(CN2CCCN(C(=O)c3cc[nH]n3)CC2)cn1 | -1.81 | 5.13 | -4.2 | 4.22 | -0.41 | -6.57 | 23.7 | 0.478 | 13.2 | -1.64
Cc1ccc(-c2cc(CN3CCOC(Cn4cncn4)C3)on2)cc1 (stereo not given) | -2.91 | 5.2 | 4.78 | -0.56 | -1.43 | 1.4 | 12.8 | 10.8 | 18.8 | -5.72
CCc1noc(C(C)N2CCC(N3CCCC3)CC2)n1 (stereo not given) | -9.65 | 16 | 8.32 | 5.02 | -5.76 | 7.38 | -3.75 | 5.79 | 12.8 | -10.6
COc1ncccc1CNC(=O)c1cccnc1O | -1.81 | 12.8 | -3.2 | 5.35 | 1.23 | 8.79 | -10.7 | 11 | 22.9 | -2.93
CN1CC(c2ccccc2)CC12CCN(C(=O)c1cncc(Cl)c1)CC2 (stereo not given) | -4.25 | 5.41 | 3.4 | -0.679 | 0.35 | 12.3 | 12.2 | 7.98 | 14.6 | -5.7
O=C1COC2(CCN(C(=O)c3ccco3)CC2)CN1Cc1ccccn1 | -3.84 | 16.9 | 2.04 | 0 | 5.48 | 8.84 | -15.4 | 11.6 | 20 | -5.91
